The source of these data is the supplement of paper PMC7156485.

SMILES strings stand for the structures. Several values for one entry are separate records, joined by “and”; a condition that tells them apart may be missing. Equal entries are not always repeated.
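Also: TDF is a line of transformed human dermal fibroblasts of mesenchymal origin.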

The test system of the experiment is HCC1569. The experiment in a line: H1.0 immunofluorescence intensity relative to DMSO (% of DMSO); higher = stronger H1.0 induction, active = 140 or more. Conditions: concentration: 10 µM; 24 h. The method, boiled down:
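Compounds were applied at 10 µM for 24 h at 37 °C, in triplicate, to HCC1569 and TDF cells. The cells were then fixed and stained for H1.0, and nuclei were counterstained with DAPI. Nuclear H1.0 intensity or cell number is reported relative to the plate control as a percent, taking the median of replicates. Smoothing for positional effects was applied to HCC1569 values only.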
Turning to `CCN(CC)CCNC(=O)c1ccc(N)cc1.Cl` [Procainamide.HCl], the H1.0 immunofluorescence intensity was 101 (inactive).

For the molecule `Cc1cccc(Nc2cc(Cl)nc(SCC(=O)O)n2)c1C`, the H1.0 immunofluorescence intensity is 97.6 (inactive).

Turning to `Cc1cc2c(OCC(CNC(C)(C)C)OC(=O)c3ccccc3)cccc2[nH]1` (centres undefined) [Bopindolol], the H1.0 immunofluorescence intensity is 103 (inactive).

Turning to `COC(=O)c1ccc2c(c1)nc(NC(=O)c1ccccc1)n2CCCc1ccccc1`, the H1.0 immunofluorescence intensity was 88.3 (inactive).

As for `COc1ccc(-c2cc(C(O)C3CCCCN3)c3ccccc3n2)cc1.Cl.Cl` (centres undefined), the H1.0 immunofluorescence intensity was 157 (active).

As for `O=C1c2cccc(O)c2C(=O)c2c(O)cc(CO)cc21` [Aloe-emodine], the H1.0 immunofluorescence intensity is 99.5 (inactive).

For `O=C1CCN(c2ccccc2)N1` [Phenidone], the H1.0 immunofluorescence intensity was 98.8 (inactive).

With `Cl.N=c1c[n+](N2CCOCC2)[n-]o1` [3-Morpholinosydnonimine hydrochloride], the H1.0 immunofluorescence intensity was 88.8 (inactive).

Turning to `CCCCCC=CC=CC(O)CCCCCCCC(=O)O` (centres undefined), the H1.0 immunofluorescence intensity was 100 (inactive).

Consider `CCN(CC)CC(=O)Nc1c(C)cccc1C.Cl.O` [Lidocaine.HCl.H2O], for which the H1.0 immunofluorescence intensity was 103 (inactive).

Take `Cc1ccc(OCC(O)C(C)NC(C)C)c2c1CCC2.Cl` (centres undefined) [ICI 118,551 hydrochloride]: the H1.0 immunofluorescence intensity was 98.4 (inactive).

Turning to `CN(C)c1ccnc2sc3c(=O)n(N4CCCCCC4)cnc3c12`, the H1.0 immunofluorescence intensity is 89.5 (inactive).

As to `CCCCCC(O)C=CC=CCCCCCCCCCC(=O)O` (centres undefined), the H1.0 immunofluorescence intensity is 96.8 (inactive).

In the case of `CCC=CCC=CCC=CCCCCCCCCCC(=O)O` [Eicosatrienoic acid], the H1.0 immunofluorescence intensity was 99.5 (inactive).

As for `COc1cc2ncnc(Sc3nnc(C)s3)c2cc1OC`, the H1.0 immunofluorescence intensity was 160 (active).

With `COc1c2occc2cc2ccc(=O)oc12` [Xanthotoxin], the H1.0 immunofluorescence intensity was 103 (inactive).

For the molecule `Cc1cc(C(C)(C)C)c(O)c(C(C)(C)C)c1`, the H1.0 immunofluorescence intensity was 99 (inactive).

Consider `COC(=O)C(=C1OC(=O)C(c2ccccc2)=C1O)c1ccccc1` [Vulpinic acid], for which the H1.0 immunofluorescence intensity was 91.2 (inactive).

For `CCn1cc(C(=O)O)c(=O)c2cc(F)c(N3CCNCC3)cc21` [Norfloxacin], the H1.0 immunofluorescence intensity is 101 (inactive).

As for `Br.CN1CCc2c(cc(O)c(O)c2Cl)C(c2cccc(Cl)c2)C1` (centres undefined), the H1.0 immunofluorescence intensity was 112 (inactive).

With `Cc1cc(Nc2nc(NC(C)c3ccc(F)cc3)c(C#N)cc2F)n[nH]1` (centres undefined), the H1.0 immunofluorescence intensity was 146 (active).

For `CC(C)C1NC(=O)C(CCCCN)NC(=O)C(Cc2c[nH]c3ccccc23)NC(=O)C(Cc2ccc(O)cc2)NC(=O)C(C)N(C)C(=O)C(Cc2ccccc2)NC1=O` (centres undefined) [Seglitide], the H1.0 immunofluorescence intensity is 152 (active).

Regarding `Cn1ccc(NC(=O)c2cc(Oc3ccc(C(=O)N4CCC4)c(F)c3)c3c(c2)OC(C)(C)C3)n1`, the H1.0 immunofluorescence intensity is 105 (inactive).

Regarding `CCN(CC)CCNC(=O)c1ccc(NC(C)=O)cc1.Cl` [N-Acetylprocainamide hydrochloride], the H1.0 immunofluorescence intensity is 116 (inactive).

`O=C(O)c1cccnc1Nc1cccc(C(F)(F)F)c1` [Niflumic acid]: the H1.0 immunofluorescence intensity is 101 (inactive).

`COC(=O)c1ccc(O)c2[nH]c3c(C=O)c(O)cc(=O)c-3nc12` [Lomofungin]: the H1.0 immunofluorescence intensity is 101 (inactive).

As for `CCC1Cc2cc(O)ccc2C2=C1c1ccc(O)cc1CC2CC` [(R,R)-cis-Diethyl tetrahydro-2,8-chrysenediol], the H1.0 immunofluorescence intensity was 107 (inactive).

Regarding `CC1(C)CCCC(C)(C2CCC3(C)C2C(O)CC2C4(C)CCC(O)C(C)(C)C4C(O)CC23C)O1` (centres undefined) [Panaxatriol], the H1.0 immunofluorescence intensity was 99.6 (inactive).

`COc1ccc2cc1Oc1ccc(cc1)CC1c3cc(c(OC)cc3CCN1C)Oc1c(OC)c(OC)cc3c1C(C2)N(C)CC3` (centres undefined) [Isotetrandrine]: the H1.0 immunofluorescence intensity is 103 (inactive).

On to `Cc1coc2c1C(=O)C(=O)c1c-2ccc2c1CCCC2(C)C` [Tanshinone IIA], for which the H1.0 immunofluorescence intensity is 114 (inactive).

In the case of `Cc1ccc(S(=O)(=O)C=CC#N)cc1`, the H1.0 immunofluorescence intensity was 191 (active) and 104 (inactive).

`CCCCCCCCCCCC=CCC=CCCCC(=O)O` [5(Z), 8(Z)-Eicosadienoic acid]: the H1.0 immunofluorescence intensity was 99.3 (inactive).

As for `CSc1ccc2c(c1)N(CCC1CCCCN1C)c1ccccc1S2.Cl` (centres undefined) [Thioridazine hydrochloride], the H1.0 immunofluorescence intensity is 155 (active).

With `O=C(O)c1ccc(SC2=NS(=O)(=O)c3ccccc32)cc1` [4-((1,1-dioxidobenzo[d]isothiazol-3-yl)thio)benzoic acid], the H1.0 immunofluorescence intensity is 98.7 (inactive).
